This note sets out measurements from PubChem BioAssay AID504558 (Broad Institute, 2011).

Screen size: about 350,000 compounds; about 2,400 (0.69%) were called active. No stated cut-off is given here; in the data, active means inhibition above about 41%; inconclusive means no clear call, values can overlap the other calls; inactive means below that. The sample as a whole holds a higher share of actives than the screen did.

The assay in a line: blockers of LMP1-induced NF-kB reporter signal – cell-based, luminescence, single point, primary screen (AID 504558).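 Further: 0% = neutral control wells and 100% = reference inhibitor control.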 The settings on record: LMP1-induced NF-kappaB luciferase reporter cells, at 12.5 µM, stronger effect = higher value.
With `O=C(N=C1SC2CS(=O)(=O)CC2N1Cc1ccccc1)c1ccccc1` (stereo not drawn), the inhibition (as a rule, the change of the read-out against control, counted positive when it falls) was 1.35% (inactive). The same measure for `Cc1cc(N/N=C\c2ccc(Br)cc2)nc(-n2nc(C)cc2C)n1`: 47.1% (active).

For `Cc1nnc(N/N=C/c2ccccn2)[nH]c1=O`, the inhibition was 60.6% (active). As to `Nc1ccc(S(=O)(=O)NC(=O)c2ccccc2)cc1`, the inhibition is 5.43% (inactive). The result for `C=CCN1CCN(c2ccncc2S(=O)(=O)N2CCN(C)CC2)CC1` reads -2.07% (inactive). The same measure for `CSCCC(NC(=O)c1ccco1)C(=O)OCC(=O)Nc1ncc(Cl)c(C)c1Cl` (stereo not drawn): 59.5% (active); for `CC1c2nc3ccccc3n2C(CC(=O)NCCCN2CCOCC2)C(=O)N1Cc1ccccc1` (stereo not drawn): 0.985% (inactive); for `COCCNC(=O)CSc1nc(N)c(NC(=O)c2ccco2)c(=O)[nH]1`: 2.34% (inactive). The same measure for `COc1cc(C(=O)N2CCOC23CCN(Cc2ccccc2)CC3)cc(OC)c1OC`: 4.75% (inactive); for `O=c1oc2ccccc2cc1-c1cn(-c2ccccc2)c(=S)[nH]1`: 73.5% (active); for `O=C(c1cc(-c2ccc(O)cc2)on1)N1CCOCC1`: 12% (inactive). As for `O=C(C1CC1)N1N=C2CCCCC2C1(O)C(F)(F)F` (stereo not drawn), the inhibition is 0.262% (inactive). The same measure for `Cc1ccsc1C(=O)OCC(=O)c1cc(C)n(CC2CCCO2)c1C` (stereo not drawn): 63.2% (active); for `Cc1onc(-c2ccccc2)c1-c1nnc(COC(=O)c2ccc(N(C)C)cc2)o1`: 16.7% (inactive). The same measure for `C[C@H]1Cn2cnc(C(=O)N[C@@H](Cc3c[nH]c4ccccc34)C(=O)OC(C)(C)C)c2C(=O)N1`: -25.3% (inactive); for `OC(COc1ccc2c(c1)CCC2)CN1CCN(c2cccc(Cl)c2)CC1` (stereo not drawn): -1.09% (inactive). The same measure for `Oc1ccc(N2CCN(C(=S)NCc3ccccc3)CC2)cc1`: 50.7% (active); for `CSc1cc(C)[nH]c(=O)n1`: -0.805% (inactive); for `COc1ccc(-c2nnc(NC(=O)CS(=O)(=O)c3ccc(Cl)cc3)o2)c(OC)c1`: -10.8% (inactive).

With `CCN(C(=O)Nc1cccc2ccccc12)c1ccccc1`, the inhibition was 2.61% (inactive). As for `COc1ccccc1C(=O)NC(=S)Nc1ccc(N2CCOCC2)cc1`, the inhibition was 2.08% (inactive). The result for `COc1ccc(OC)c(C(=O)NC2CCCc3c2cnn3-c2cc(C)cc(C)c2)c1` (stereo not drawn) reads -16.3% (inactive); that for `COC(=O)CCNc1ccc2c(c1)OCCO2`, 45.2% (active). Take `CCOC(=O)c1cc(-c2sc(NC(=O)c3ccccc3)nc2C)n(-c2ccc(Br)cc2)n1`: the inhibition was -16.6% (inactive).

`Cn1ncc([N+](=O)[O-])c1C(=O)Nc1cc(Cl)ccc1Cl`: the inhibition is 1.05% (inactive). For the compound `Cc1ccccc1-n1nc(C)c2cc(C(=O)NC3CC3)sc21`, the inhibition was 48.8% (active). The result for `CCc1noc(C)c1C(=O)OCC(=O)c1ccc(NC(=O)CC(C)C)cc1` reads 7.07% (inactive); that for `COc1ccc(CN2C(=O)C(CC(=O)NCCCCc3ccccc3)CC(C(=O)N3CCOCC3)=C2C)cc1` (stereo not drawn), -8.73% (inactive). The result for `O=C(OC12CC3CC(CC(C3)C1)C2)c1ccc(NCc2cc(O)ccc2O)cc1` reads 44.1% (active); that for `COc1ccccc1NC(=O)C(CC(=O)O)Cc1cc(C)cc(C)c1` (stereo not drawn), -13.3% (inactive); that for `O=C(Nc1nnc(-c2ccccc2F)s1)c1ccccc1F`, -3.53% (inactive).

For the compound `COC(=O)[C@@]1(C)[C@H]2C(=O)N(Cc3ccccc3)C(=O)[C@H]2[C@H]2CN=C(SCC3CC3)N21`, the inhibition was -0.447% (inactive). With `Cc1cc(Cl)ccc1C(=O)C1CCCN(C(=O)c2ccc3c(c2)OCO3)C1` (stereo not drawn), the inhibition was -1.16% (inactive). In the case of `O=C(CSCc1ccc(Br)cc1)Nc1ccc(S(=O)(=O)N2CCCCCC2)cc1`, the inhibition is -7.38% (inactive). As for `O=C(COc1ccc(S(=O)(=O)N2CCCC2)cc1[N+](=O)[O-])N1CCCCC1`, the inhibition was -1.43% (inactive).

`COc1cc2ccccc2cc1C(=O)Nc1ccccc1C`: the inhibition was -76.9% (inactive). `CC(C)(C)N(Cc1ccccc1)C(=O)c1ccncc1`: the inhibition is 11.5% (inactive). The same measure for `CSc1nc(-c2ccccc2)nc(C(Cl)Cl)n1`: 85.7% (active); for `CC1CCN(C(=O)CSc2nnc(-c3ccco3)n2N)CC1`: -6.21% (inactive); for `O=c1[nH]c2ccccc2n1C1CCN(CCOc2ccccc2)CC1`: 5.46% (inactive). The same measure for `C[C@H]1CN([C@@H](C)CO)C(=O)CCCn2cc(nn2)CO[C@@H]1CN(C)S(=O)(=O)c1cccs1`: 5.02% (inactive). Consider `O=C(NN=Cc1ccc2c(c1)CCC2)c1ccccc1O`, for which the inhibition is -10.8% (inactive).

Regarding `CCN(CC)CCN(C(=O)c1ccc2c(c1)CCCC2)c1nc2c(OC)cccc2s1`, the inhibition was 9.68% (inactive). For the compound `C[C@H]1CN([C@@H](C)CO)C(=O)CCCn2cc(nn2)CO[C@@H]1CN(C)S(=O)(=O)c1ccccc1C#N`, the inhibition was 6.79% (inactive). For the compound `CCN1CCCC1CNC(=O)c1ccc2c(c1)NC(=O)/C(=C\c1ccccc1F)S2` (stereo not drawn), the inhibition is -8.19% (inactive). As to `CNC(=S)Nc1ccc([N+](=O)[O-])cc1`, the inhibition was -10.6% (inactive). The same measure for `COc1ccc(C(=O)NCC2CCCO2)cc1S(=O)(=O)NCc1ccc(Cl)cc1` (stereo not drawn): -0.644% (inactive); for `CN(C)CCN(C(=O)C1CCCCC1)c1nc2cc3c(cc2s1)OCO3`: 0.636% (inactive); for `CCOc1ccc(S(=O)(=O)NCCC(=O)NNC(=O)c2ccc(F)cc2)cc1`: -8.7% (inactive). The result for `O=C1c2ccccc2C(O)N1Cc1ccccc1` (stereo not drawn) reads 49.7% (active). The result for `Cc1ccc([C@H]2C[C@H](O)[C@@H](n3cc(COC(=O)c4ccccc4)nn3)CN2C(=O)C2CCCCC2)cc1` reads 7.15% (inactive). For `COc1ccc(NC(=O)C(NC(C)=O)C(=O)NCc2ccccc2Cl)cc1` (stereo not drawn), the inhibition is -2.84% (inactive).

As for `N#Cc1ccc(OCC(=O)Nc2nc(-c3ccccn3)cs2)cc1`, the inhibition is 23.6% (inactive). The same measure for `Cc1ccc(CCNC(=O)CN2C(=O)CSc3ccc(S(=O)(=O)N4CCOCC4)cc32)cc1`: -9.19% (inactive). The same measure for `CCOC(=O)c1cnc(-n2nc(C)cc2C)nc1NNc1cc(C)nc(-c2ccccc2)n1`: 73.6% (active); for `COc1ccc(NS(=O)(=O)c2ccc(NC(=S)NC(=O)/C=C/c3ccc(C)cc3)cc2)nn1`: -1.1% (inactive). Turning to `O=C(CSc1ncnc2sccc12)N1CCN(C(=O)c2cccs2)CC1`, the inhibition is 69.5% (active). The result for `C[C@H]1CN([C@@H](C)CO)C(=O)CCCn2cc(nn2)CO[C@@H]1CN(C)S(=O)(=O)c1ccc(-c2ccccc2)cc1` reads 1.8% (inactive).
